Source: PubChem BioAssay (National Center for Advancing Translational Sciences (NCATS))
HttQ103 aggreg: qHTS Multiplex Assay to Identify Dual Action Probes in a Cell Model of Huntington: Aggregate Formation (GFP) | Potency, µM (highest dose often 46.1 µM), usual class: inhibitors | AID 1688, 2009 | PC12 HttQ103-GFP aggregates, Acumen cytometry, 40 h | 220,000 tested, 1.1% active; further: nearly all actives have a fitted effect of over 60% in size
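PC12 cells stably carrying ecdysone-inducible HTT exon 1 Q103–GFP were induced with tebufenozide (100 nM final) and treated with library compounds in titration. GFP aggregates in lysates were counted by laser scanning cytometry.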
HPGD block: qHTS Assay for Inhibitors of HPGD (15-Hydroxyprostaglandin Dehydrogenase). Potency, µM, most hits filed as inhibitors. purified HPGD, NADH fluorescence kinetic, PGE2 substrate. 15-hydroxyprostaglandin dehydrogenase [NAD(+)] (Homo sapiens), P15428. 150,000 tested, 4.3% active; active means well fitted inhibition curve with a large enough effect, not every such curve was filed as active; inconclusive means small, poorly fitted or top-dose-only effect, or another doubt; inactive means no such curve, though single readings can be large or run the other way
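NADH formation kinetics: reaction with 30 uM PGE2 and 1 mM NAD+ (final), 20 nM enzyme, Tris-HCl pH 8 with Tween 20, after 15 min compound preincubation at room temperature. Fluorescence change, last versus first of five reads.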
HTT ATP protect: qHTS Multiplex Assay to Identify Dual Action Probes in a Cell Model of Huntington: Cytoprotection (ATP). Potency, µM (doses to about 56.4 µM), most hits filed as activators. 230,000 tested, 0.14% active. PC12 HTT-Q103 induced, cytoprotection, ATP luminescence, 40 h; further: nearly all actives have a fitted effect of over 45% in size
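Readout: ATPlite luminescence (ATP level). Model: stable PC12, inducible Htt exon1 Q103-GFP. Inducer: tebufenozide, 100 nM final. Compounds: dose series. No G418 in medium.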
ALDH1A1 block: qHTS Assay for Inhibitors of Aldehyde Dehydrogenase 1 (ALDH1A1); 220,000 tested, 7.3% active; Aldehyde dehydrogenase 1A1 (Homo sapiens), P00352; Potency, µM (doses to about 75.3 µM), actives largely listed as inhibitors; Purified ALDH1A1, NADH fluorescence, propionaldehyde substrate; active means well fitted inhibition curve with a large enough effect, not every such curve was filed as active; inconclusive means small, poorly fitted or top-dose-only effect, or another doubt; inactive means no such curve, though single readings can be large or run the other way
PNC assembly inh: High Content Assay for Compounds that inhibit the Assembly of the Perinucleolar Compartment | 140,000 tested, 3.1% active | activity change (PNC), negative = inhibition, % at 10 µM | PC3M PTB-GFP, PNC prevalence imaging, 16 h; active compounds read low;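 active means readout at or below -70, meaning at least 70% loss of cells showing the perinucleolar compartment, a nuclear body marking cancer cells; inconclusive means readout between -30 and a set limit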
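Read-out is percentage of cells bearing a perinucleolar compartment, from automated 20x imaging of fixed, Hoechst-stained PC3M PTB-GFP cells. Cells were seeded 4 h, then exposed 16 h to compound (23 nl of library stock) in duplicate plates.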
CBFb RUNX1 block: qHTS Assay for Compounds Blocking the Interaction Between CBF-beta and RUNX1 for the Treatment of Acute Myeloid Leukemia; 230,000 tested, under 10 active; Runt-related transcription factor 1 (Homo sapiens) + Core-binding factor subunit beta …; Potency, µM (top dose mostly 59.8 µM), usual class: inhibitors; AlphaScreen CBFb-His/RUNX1-biotin binding, biochemical
Target sequence (Q01196 whole entry, looked up): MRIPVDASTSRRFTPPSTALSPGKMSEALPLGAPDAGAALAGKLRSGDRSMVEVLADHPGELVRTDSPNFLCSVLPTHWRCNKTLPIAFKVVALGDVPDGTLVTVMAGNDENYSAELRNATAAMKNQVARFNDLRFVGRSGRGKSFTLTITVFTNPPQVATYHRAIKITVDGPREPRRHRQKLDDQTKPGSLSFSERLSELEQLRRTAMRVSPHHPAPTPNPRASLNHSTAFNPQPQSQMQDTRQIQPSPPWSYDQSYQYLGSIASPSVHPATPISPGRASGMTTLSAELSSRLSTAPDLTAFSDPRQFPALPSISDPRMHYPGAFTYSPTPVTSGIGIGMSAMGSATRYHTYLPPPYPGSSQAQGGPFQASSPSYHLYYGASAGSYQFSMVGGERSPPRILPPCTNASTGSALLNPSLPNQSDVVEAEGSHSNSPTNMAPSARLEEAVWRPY
Target sequence (Q13951 whole entry, looked up): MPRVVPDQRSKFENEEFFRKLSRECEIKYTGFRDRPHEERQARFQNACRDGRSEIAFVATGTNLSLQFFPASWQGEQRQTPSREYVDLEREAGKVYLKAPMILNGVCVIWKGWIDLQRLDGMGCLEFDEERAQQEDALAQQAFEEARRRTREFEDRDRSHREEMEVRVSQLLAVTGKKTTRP
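Interaction loss through any mechanism counts as activity. Pre-formed complex of His-CBF-beta and biotin-RUNX1 (30 nM apiece) is incubated with compound 15 min, then with 50 ng nickel and 50 ng streptavidin beads for 90 min before AlphaScreen detection.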
Numbers stand for hits; 0 = inactive; ? = inconclusive; - = no result shown; [ ] = dose if it differs, or a comment. The list is not random: actives were taken first. Their share in the collection is about 11%. Unless noted, the call rests on the fitted dose curve; in most records, active means well fitted curve in the direction sought with a large enough effect; inconclusive means small, poorly fitted or top-dose-only effect, or another doubt; inactive means no such curve, though single readings can be large; an effect the other way counts as inactive or inconclusive.

SMILES	HttQ103 aggreg	HPGD block	HTT ATP protect	ALDH1A1 block	PNC assembly inh	CBFb RUNX1 block
CN(C)CC(=O)Nc1nc(-c2ccccc2)cs1	0	0	?	0	0	0
CC(=O)Oc1ccc(C(=O)[C@H]2[C@H]3C(=O)N(c4ccc(C)cc4)C(=O)[C@H]3[C@@H]3C=CC=NN32)cc1	0	?	-	20µM	0	0
O=C(O)CCSCC(=O)c1ccc2c(c1)OCCO2	0	0	0	15µM	0	0
CN(CC(=O)Nc1ccc(F)c(F)c1F)c1cnccn1	?	0	0[10 µM]	0	-100	0
O=C(Cn1nc(C(F)(F)F)c2c1CCC2)Nc1ccccc1C(F)(F)F	0	0	0[10 µM]	0	-100.0	0
O=C(Nc1ccnc(-c2cccnc2)n1)c1cccc(Cl)c1Cl	0	0	0	0	0	0
COC(=O)c1ccc(C(NC(=O)OCc2ccccc2)/C(=C/[C@@H](C)C(=O)N[C@@H](CO)Cc2ccccc2)c2cccnc2)cc1 (some centres undefined)	-	0	0	0	-	?
CCc1ccc(C2NC(=S)NC3=C2C(=O)CC(C)(C)C3)cc1 (centres undefined)	0	0	0[10 µM]	2.5µM	?	0
NC(=O)NCCC1=CCCCC1	0	0	0	0	0	0
COc1ccc(Cn2nnc3c(=O)[nH]c(C(=O)NCCc4ccc(F)cc4)nc32)cc1OC	0	3.2µM	0	0	0	0
O=C(NCc1ccco1)Nc1cccs1	0	0	0	28µM	?	0
COc1cc(C=O)c([N+](=O)[O-])cc1OC	-	0	0	11.2µM	-	0
O=C(Nc1ccccc1)N1CCCC2(CCN(C(=O)c3cccc(F)c3)CC2)C1	-	0	0	0	-	-
Cc1nc2nc(SCC(=O)c3ccc([N+](=O)[O-])cc3)[nH]c2cc1Br	0	-	0[10 µM]	?	0	0
COC(=O)[C@@H]1CC[C@H](C)[C@@H](c2ccc(C)cc2)N1C(=O)c1ccc(/C=N\OCC[C@@H]2C=C[C@H](OC(C)=O)[C@H](COC(C)=O)O2)cc1	-	-	0[10 µM]	0[13.5 µM]	-	0[13.1 µM]
CN(C)c1ccc(NC(=O)COC(=O)CCC(=O)c2ccc(F)cc2)cc1	0	0	0	10µM	0	0
COCCn1c(=S)[nH]c2cc(C(=O)NCC3CCCO3)ccc2c1=O (centres undefined)	0	0	0[0.074 µM]	16µM	0	0
COc1ccc(Br)cc1C(C[N+](=O)[O-])c1c(N)n(C)c(=O)n(C)c1=O (centres undefined)	4µM	-	0[10 µM]	-	-	0
Cc1nn(CCc2n[nH]c(=S)n2-c2ccc(F)c(Cl)c2)c(C)c1[N+](=O)[O-]	0	0	0	0	0	0
COC(=O)c1ccc(CCc2cc(O)ccc2O)cc1	-	0.4µM	0[10 µM]	0.63µM	-	-
O=C(c1ccc2c(c1)OCO2)C1CCCN(Cc2ccc3nsnc3c2)C1 (centres undefined)	0[9.22 µM]	-	0[10 µM]	?	-	0
Cc1cccc(NC(=S)NCc2cccn2C)c1	0[9.22 µM]	0	0	0	?	0
C[C@@H](C(=O)NCc1ccccn1)[C@@H]1C[C@@]1(C)[C@@H](NC(=O)OCc1ccccc1)c1ccccc1	0	0	0	0	0	0[2.36 µM]
O=C(/C=C/c1ccc([N+](=O)[O-])s1)N1CCCCC1	?	-	0	28.2µM	-	0
